# Experiments:
# Test in all cases: PBM binding z-score (relative to random genomic background probes); higher = stronger binding; sequences stand for … in GC…GCGATTGACAGCGTAGAATGAAGG
# [1] = system: RARb homodimer (NR concentration 270 nM)
# In short: (§1)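 Probes were double-stranded and carried 34-nt variable regions with direct-repeat seeds, single-nucleotide variants, half-site ablations and random human genomic background sequences, printed on custom Agilent 4×180K protein-binding microarrays. Arrays were incubated 1 h with ligand-free nuclear receptor dimers in PBS pH 7.4, 2% milk, 0.02% Triton X-100, 1 mM DTT, 0.2 mg/mL BSA and 0.4 mg/ml salmon testes DNA. Antibodies against each partner (one per run) detected binding, and scanned fluorescence was regression-normalized. Binding z-scores use the random background probes as reference.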
# [2] = system: RARg:RXRa (NR concentration 270 nM, RXRa partner concentration 90 nM)
# In short: as §1
# [3] = system: RARg homodimer (NR concentration 270 nM)
# In short: as §1
# [4] = system: RXRa DBDmut IVT, anti-RXR (DBD mutation: RXRa K156A/R161A, NR concentration 90 nM)
# In short: as §1
# [5] = system: RXRa homodimer (NR concentration 180 nM)
# In short: as §1
# [6] = system: THRa:RXRa (NR concentration 90 nM, RXRa partner concentration 90 nM)
# In short: as §1
# [7] = system: THRa homodimer (NR concentration 90 nM)
# In short: as §1
# [8] = system: VDR homodimer (NR concentration 270 nM)
# In short: as §1
Sequence,PBM binding z-score [1],PBM binding z-score [2],PBM binding z-score [3],PBM binding z-score [4],PBM binding z-score [5],PBM binding z-score [6],PBM binding z-score [7],PBM binding z-score [8]
CTCGAAAGGTCGGTTGAGGTGAGTATTCGGATAA,2.52,2.59,2.91,1.01,2.25,4.98,1.25,0.522
CCGACTGGGGCAGAAAGGTTACCAGACCATCCGG,2.18,1.75,1.28,-0.651,1.71,0.99,-0.742,-0.568
CCGACTGGGGCAGAAAGGGTACCATACCATCCGG,0.624,0.0836,0.273,-1.36,0.143,-0.36,-0.53,-0.349
TCTTGTAGAACAAGCAGGTTAAGAAAGCCTGAGT,0.0404,-0.0958,-0.255,0.567,0.349,0.0268,-0.349,-0.0601
TTACCAAGGTGAAAGTCGTTGATCCCTCTGTAGA,0.704,0.61,0.23,0.0451,1.2,2,0.568,-0.192
AGTCAAAGTTCACTAGGTAACGTACGATTCAGCT,4.12,4.87,5.61,4.41,3.85,2.2,0.165,4
TCTTGTAGATTAAAGGTTAAGAAAGCCGAAGCCT,1.05,1.04,0.588,0.892,1.99,1.09,-0.228,0.123
TCATATAGGTAAATGCTAGGTGACAGTCCGATCT,0.444,0.642,0.401,1.28,0.653,1.4,0.389,0.525
TTACCAAGGTGAAGGTCGCTGATCCCTCTGTAGA,2.03,1.72,1.7,-0.269,1.85,2.41,0.612,-0.248
ATATGTAGGTTTAGGGTCATTCAGGTTGGTTCGC,3.05,3.53,2.43,2.74,4.4,4.23,4.2,4.83
TGTCAAAGTACAAAGGTAACGTAAGTATCCACAC,1.01,1.41,1.32,0.417,0.984,1.33,-0.416,0.229
CAGACTAGGTCAAGGTCAAAGTCGGTTTGTGCCA,5.11,6.12,6.67,2.61,6.04,4.32,3.45,4.18
CCTACTGGGCCAAGGTCGTTGATCAGTCAAAGCA,0.763,0.488,0.541,-0.262,0.465,1.31,0.184,1.19
GCGACTGGGCCAAAGCAGGTTACCATAAGGTTGG,0.333,-0.0916,-0.132,-0.818,-0.0243,1.82,-0.598,-0.503
TAGCCTAGGTCATTGGGCCTGTATAGTACGCATC,2.84,3.78,4.29,1.59,3.33,2.74,0.697,1.12
ATACCAAGGTAATCGTGAGGTCGTTGATACTAAC,1.44,1.55,0.586,0.482,1.2,3.27,2.64,3.08
CAGACTGGGGCAGAAAGGTTACCATACCATCCGG,2.4,2.09,1.85,-0.43,1.98,1.29,-0.421,0.0589

Sequence,PBM binding z-score [1],PBM binding z-score [2],PBM binding z-score [3],PBM binding z-score [4],PBM binding z-score [5],PBM binding z-score [6],PBM binding z-score [7],PBM binding z-score [8]
CCTACTGGGCCAAAAAGGTGATTGATGCCGATAA,0.483,0.0442,0.047,-0.635,-0.0112,0.0456,-0.353,-0.114
GCATATAGGTAATACAGGGTGAAAGTCCGATTGT,0.685,0.386,0.492,0.439,0.917,3.38,0.41,0.239
GCGTGTAGATCAAGGTTAAGAAAGACTAAGCTAA,0.225,0.354,0.289,-0.253,0.772,1.54,-0.256,-0.286
TGAATGAGTTTATAAGATCAGGGAACGTTGCAAA,-0.48,0.181,0.344,3,0.0895,0.0488,-0.207,2.37
TCGCGTAGGTTAGTCGGGGCATTCAGCCAACATA,0.519,0.0765,-0.112,0.21,-0.0315,1.26,-0.0265,0.208
TCATATAGGTAATACGGGTGAAAGTCGGCATCTA,0.258,0.35,0.383,1.33,0.921,0.697,0.103,0.0658
CGGACTGGGGCAGAAAGGTTACCATACCATCCGG,2.51,1.79,1.69,-0.693,1.85,1.29,-0.00516,0.148
CCTTACGGGTCACTCCAGGTTATCGCATCGGAGT,3.25,4.44,4.23,1.07,4.36,5.13,0.863,1.57
AGATGTAGGTTAAGGGTCATTCAGGTTGGTTCGC,4.06,4.87,3.79,2.18,6.66,3.64,2.06,4.78
TCTGCTAGATCAGTTGGTCAGCTAACGAGCTGCC,-0.799,-0.667,-0.644,-0.256,-0.419,-1.77,-1.48,-1.49
TCTAGTTGGTCACGGAGGTAACACACGACGGGTA,1.39,1.24,1.7,0.681,1.04,1.12,0.797,0.198
CGTCCAAGGTCAGCAGGTCAGTGGAAGCGACGTG,5.03,6.2,6.72,2.48,4.81,3.96,2.37,1.6
ACTAGCAGGCCAAGGGTCACGCAAGATTAGTCCG,4.29,5.29,4.8,0.355,5.96,3.38,0.69,1.24
AGTCAAAGTTCAGGACGAGGCAACGTAAAGCACG,2.9,3.86,4.55,3.06,2.86,2.76,0.753,1.61
GATACAGGGTCAAGGCCAGAGGACGCGTATTGAT,3.63,5.29,4.94,2.07,5.78,3.64,1.43,2.28
GCATAGAGGTAATACAAGGTGAAAGTCCGATTGT,1.08,0.816,0.537,0.392,0.977,4.44,0.985,0.216
GCGTCTGGGGCAAAGCAGGTTACCATAAGGTTGG,1.13,0.435,0.815,-0.387,0.339,3.04,0.0693,-0.358

# Reference: the supplement of paper PMC6555819
